Screening data deposited in PubChem by National Center for Advancing Translational Sciences (NCATS).
TRHR PAM = qHTS for Small Molecule Agonists and Allosteric Enhancers of Human TRH Receptor: Primary Screen for Enhancers | TRHR cells, fluo-8 calcium fluorescence, EC20 TRH enhancement | enhancement, % at 2 µM | 360,000 tested, 0.66% active | AID 493056, 2011; in the data active = enhancement above about 30%
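Enhancer read-out: after compound pinning and an initial kinetic agonist-mode read, an EC20 of TRH (10 nM final) was injected and fluo-8 calcium signal (Ex 480/Em 530) followed at 1 s/cycle for 100 cycles in TRHR-expressing cells.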
D1 ag = Allosteric Agonists of the Human D1 Dopamine Receptor: qHTS | HEK293 T-REx D1 cells, calcium flux, agonist mode | activation, % at 2 µM | 360,000 tested, 1% active | D(1A) dopamine receptor (Homo sapiens), P21728
Target sequence (P21728 whole entry, looked up): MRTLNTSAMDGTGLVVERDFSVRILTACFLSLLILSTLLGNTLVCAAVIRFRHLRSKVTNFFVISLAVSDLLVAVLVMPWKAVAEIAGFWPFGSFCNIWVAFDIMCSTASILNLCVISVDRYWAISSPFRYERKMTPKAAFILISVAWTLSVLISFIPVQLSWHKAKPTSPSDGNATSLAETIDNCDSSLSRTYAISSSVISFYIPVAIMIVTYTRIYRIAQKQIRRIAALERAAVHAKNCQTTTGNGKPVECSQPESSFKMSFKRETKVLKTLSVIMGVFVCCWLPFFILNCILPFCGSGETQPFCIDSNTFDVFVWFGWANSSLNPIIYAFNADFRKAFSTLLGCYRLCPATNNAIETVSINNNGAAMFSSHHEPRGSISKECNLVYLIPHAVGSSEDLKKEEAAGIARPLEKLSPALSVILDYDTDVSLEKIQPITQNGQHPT
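Agonism was scored from calcium flux recorded over 180 s (1 read/s) after pintool compound addition, following a 10-cycle baseline. Cells were inducible force-coupled HEK293 TREx D1, plated overnight at 30 C and loaded with no-wash calcium dye.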
D1 potentiator = Potentiators of Human D1 Dopamine Receptor: qHTS; potentiation, % at 10 µM; 360,000 tested, 0.036% active; HEK293 TREx D1 cells, calcium flux, dopamine EC20 potentiation; in the data active = potentiation above about 30%
Epigenetic derep = Quantitative High-Throughput Screen for Regulators of Epigenetic Control; murine LDR cells, GFP reporter derepression, 30 h; Potency, µM (series often up to 53.9 µM), usual class: activators; 280,000 tested, 0.2% active; AID 1865, 2009; active = well fitted activation curve with a large enough effect; note: nearly all actives have a fitted effect of over 60% in size
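Readout is the number of GFP-expressing murine LDR cells, counted by cytometry following washing. Cells were treated with compound for 30 h at 37 C; the stably integrated CMV-GFP locus is normally silent.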
TRHR agonist = qHTS for Small Molecule Agonists and Allosteric Enhancers of Human TRH Receptor: Primary Screen for Agonists; activation, % at 2 µM; TRHR cells, calcium flux fluo-8, FDSS agonist mode; 360,000 tested, 0.18% active; Thyrotropin-releasing hormone receptor (Homo sapiens), P34981; AID 493084, 2011
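TRHR-expressing cells loaded with fluo-8 calcium dye; 23 nL library compound pin-transferred, kinetic FDSS fluorescence (Ex 480/Em 530) recorded about 180 s for agonist-induced calcium release, before a 10 nM TRH EC20 addition for potentiator mode.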
D1 antagonist = Antagonist of Human D 1 Dopamine Receptor: qHTS; D(1A) dopamine receptor (Homo sapiens), P21728; HEK293 TREx D1 cells, calcium flux, dopamine EC80; stronger effect = lower value; activity change, negative = inhibition, % at 10 µM; 360,000 tested, 3.2% active; AID 504652, 2011; in the data active = activity change below about -30%
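HEK293 T-REx cells expressing inducible, force-coupled D1 receptor; no-wash Ca dye, 30–90 min RT. Cmpd → 180 s read at 1 Hz → EC80 DA → 180 s read.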
Hits are given with their value; - = inactive; ? = inconclusive; . = no result given. Most compounds without a hit are left out; they make up all but 4.6% or so of the library. Cut-off read from the data, not from the text of the source, unless noted: active = activation above about 30%; inactive = the rest.

SMILES	TRHR PAM	D1 ag	D1 potentiator	Epigenetic derep	TRHR agonist	D1 antagonist
COCCCNc1c2c3c(cccc3[nH]c1=O)C(=O)c1ccccc1-2	-	809.4	.	?	-	-53.0
COc1ccc(/C=N/N=C2\CC3CCC2(C)C3(C)C)cc1O (centres undefined)	-	-	-	-	-	-
COc1ccc(N2CCN(S(=O)(=O)CCNC(=O)c3ccc(OC(C)C)cc3)CC2)cc1	-	-	-	-	-	-
CCN(C(=O)COC(=O)c1c(C)noc1C)C1CCS(=O)(=O)C1 (centres undefined)	-	-	-	-	-	-
CCOc1ccc(S(=O)(=O)n2nc(C)cc2C)c2ccccc12	35	-	-	-	-	-
CCOC(=O)C1C(=O)NC(N2CCN(Cc3ccccc3)CC2)=NC1c1ccccc1 (centres undefined)	-	-	-	-	-	-
CCN1/C(=C/C=C/c2oc3ccc(-c4ccccc4)cc3[n+]2CC)Oc2ccc(-c3ccccc3)cc21	-	547.2	-	-	316.8	-84.2
O=C(NC1CCCC1)c1cc(-c2cccs2)on1	-	-	-	-	-	-42.0
O=C(NCc1cccs1)C1CCN(C(=O)NCc2ccccc2)CC1	-	-	-	-	-	-84.4
CC(C)OC(=O)C(NC(=O)c1ccccc1)=C1CCCCC1	-	-	-	-	-	-38.3
Cc1nn(Cc2ccccc2Cl)c(C)c1NC(=O)/C=C/c1cnn(C)c1	-	-	-	-	-	-
Nc1c(C(=O)NCc2ccccc2)nnn1Cc1ccccc1	34	-	.	-	-	-
COc1cccc(C(=O)Nc2ccc3nc(SCC(=O)N(C)c4ccccc4)sc3c2)c1	-	-	-	-	-	-
CC(O)CNCCNCc1c(OCc2ccccc2)ccc2ccccc12 (centres undefined)	-	122	-	-	-	-
O=C(NCc1ccccc1F)C(=O)NCC(c1ccco1)S(=O)(=O)c1cccs1 (centres undefined)	-	-	-	-	-	.
CCCC(C(=O)NC1CCCC1)N(Cc1cccs1)C(=O)c1snc(C(N)=O)c1N (centres undefined)	-	-	-	-	-	-36.1
COc1ccc(CCN2CCC(CNC(=O)c3cnn(-c4cccc(Cl)c4)c3C3CCN(C(=O)OC(C)(C)C)CC3)CC2)cc1	-	-	-	-	-	-
CC(=O)c1ccc(N2CCN(C(=S)Nc3cccc(F)c3)CC2)cc1	-	-	-	-	-	-40.0
Cn1nc(C(F)(F)F)c(-c2ccc(F)cc2)c1NC(=O)c1ccco1	-	-	-	-	-	-
CCCCCOc1ccc(C(=O)OCC(=O)Nc2cc(C)on2)cc1	31	-	-	.	-	-
O=C(NC(=S)Nc1cccnc1)c1cc2ccccc2o1	-	-	-	-	-	-44.9
COc1ccc(Cl)cc1NC(=O)[C@@]1(CC(=O)O)CC(/C=C/c2ccccc2)=NO1	-	-	-	.	-	-35
CC(C)(C)C1CCc2c(sc(NC(=O)c3cccc(Cl)c3)c2C(=O)NCc2ccco2)C1 (centres undefined)	-	-	-	-	-	-
C[C@@H](O)CCC[C@H](O)/C=C/[C@H]1[C@H](O)CC(=O)[C@@H]1C/C=C\CCCC(=O)O	.	.	.	-	.	.
Cn1nc(C(=O)NCc2ccccc2)cc1C(=O)NCc1ccccc1	-	-	-	.	-	-
SMILES	TRHR PAM	D1 ag	D1 potentiator	Epigenetic derep	TRHR agonist	D1 antagonist
Cc1ccc(NC(=O)C(OC(=O)c2ccc(O)cc2)c2ccccc2)cc1Cl (centres undefined)	-	-	-	-	-	-41
Fc1ccc2nc(N3CCOCC3)sc2c1	-	-	-	-	-	-
COc1ccc(CCNCC(O)Cn2c3ccccc3c3ccccc32)cc1OC (centres undefined)	-	55	-	-	-	-
O=C(O)c1ccc(C2Nc3ccccc3C(=O)N2Cc2ccccc2)cc1 (centres undefined)	-	-	-	.	-	-
COc1ccccc1NC(=O)C1CCCN(C(=O)Nc2ccc(F)cc2)C1 (centres undefined)	-	-	-	.	-	-81.5
CCC(=O)c1ccc(OCC(O)Cn2nnc3ccccc32)cc1 (centres undefined)	-	-	-	-	-	-
Cn1c(=O)c2c(ncn2Cc2ccccc2)n(C)c1=O	-	-	-	-	-	-
CS(=O)(=O)N1N=C(c2ccc(Br)cc2)CC1c1cccs1 (centres undefined)	-	-	-	-	-	-
CCOc1ccccc1C(=O)N1CCCCC1CCN1CCOCC1 (centres undefined)	-	-	-	-	-	-
O=C(CCc1ccccc1)N/N=C\c1cc2c(cc1Br)OCO2	-	-	-	.	-	-31.4
COc1ccccc1NC(=O)c1c(C)cc(C)nc1SCC(=O)Nc1ccc(C)cc1	-	-	-	-	-	-
O=C(CSc1nc2ccccc2s1)NCC1CCCO1 (centres undefined)	-	-	-	.	-	-32.7
Cc1ccccc1NC1=NC2(CCCC2)N=C(N)N1	-	-	-	-	-	-
O=C(/C=C\C=C/c1ccc2c(c1)OCO2)N1CCCCC1	.	.	.	-	.	.
O=C(COC(=O)/C=C/c1cccs1)Nc1ccc2ccccc2c1	-	-	-	-	-	-34.7
CCCN(CCC)c1nc(-c2ccccc2F)nc2ccccc12	-	38.7	-	-	-	-
CC(=O)Nc1ccc(S(=O)(=O)N2CCC(C(=O)c3ccc(Cl)cc3)CC2)cc1	-	-	-	.	-	-44
COc1ccc(Cn2ccnc2SCC(=O)Nc2ccccc2OC)cc1	-	-	-	.	-	-
COc1cccc(CC(=O)N2CCCC(CO)(Cc3ccc(F)cc3F)C2)c1 (centres undefined)	-	-	-	.	-	-47
CCN(CC)C(=O)C1CCCN(c2ccc([N+](=O)[O-])cc2[N+](=O)[O-])C1 (centres undefined)	-	-	-	-	-	-
O=C(Nc1cccc([N+](=O)[O-])c1)c1ccc2ccccc2c1O	-	-	-	-	-	-33.4
COc1ccc(C(=O)/C=C/c2cn(CC(O)CN(CC(C)C)CC(C)C)c3ccccc23)cc1 (centres undefined)	-	-	-	?	-	-
COc1cc(OC)cc(C(=O)NCCn2ccc3ccccc32)c1	-	-	-	-	-	-
